# Screens from PubChem.
# Rv3671c protease = inhibitors of M. tuberculosis serine protease Rv3671c; 320,000 compounds, 0.048% hits; AID 2606; P9WHR9; inhibition, % at 5.96 µM; in the data active = inhibition above about 38%;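 also: extracellular domain of Rv3671c used as enzyme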
# Target sequence (P9WHR9 whole entry, looked up, the tested form may be a part): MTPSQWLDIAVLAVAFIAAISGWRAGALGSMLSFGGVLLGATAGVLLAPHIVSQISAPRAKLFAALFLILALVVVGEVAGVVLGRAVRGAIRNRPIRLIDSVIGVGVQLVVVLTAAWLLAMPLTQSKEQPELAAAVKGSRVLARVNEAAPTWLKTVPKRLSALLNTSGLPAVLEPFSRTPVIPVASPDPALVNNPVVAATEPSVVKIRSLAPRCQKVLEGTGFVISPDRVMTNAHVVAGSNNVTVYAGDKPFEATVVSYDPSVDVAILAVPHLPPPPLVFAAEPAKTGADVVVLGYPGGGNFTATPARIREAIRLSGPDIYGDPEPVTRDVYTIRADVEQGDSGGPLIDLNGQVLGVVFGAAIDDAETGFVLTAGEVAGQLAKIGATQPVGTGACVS
# Mtb BioA inh = inhibitors of Mycobacterium tuberculosis BioA enzyme; purified M. tuberculosis BioA enzyme, plate reader; inhibition, % at 9.99 µM; 360,000 compounds, 0.096% hits; in the data active = inhibition above about 40%
# Mtb FBA inh = inhibits M. tuberculosis FBA enzyme; 360,000 compounds, 2.3% hits; inhibition, % at 1 µM; purified M. tuberculosis FBA, fluorescence read-out; AID 588726; P9WQA3
# GDH-TPI counter-1 = GDH-TPI coupled enzyme inhibition counter-screen; AID 588335; inhibition, % at 4.8 µM; GDH-TPI coupled enzyme counterscreen, NADH absorbance; 360,000 compounds, 1.2% hits; in the data active = inhibition above about 30%
# FadD28 binding = M. tuberculosis FadD28 bisubstrate binding inhibition. 360,000 compounds, 0.22% hits. inhibition, % at 12.5 µM. FadD28 bisubstrate probe binding, fluorescence polarization; in the data active = inhibition above about 8.5%, passing the limit was not always enough
# Mtb FBA confirm = confirmation of M. tuberculosis fructose-bisphosphate aldolase inhibitors | shares compounds with Mtb FBA inh | purified M. tuberculosis FBA, fluorescence read-out | inhibition, % at 1 µM | 5,600 compounds, 78% hits
# GDH-TPI counter-2 = counter-screen for M. tuberculosis FBA inhibitors: GDH-TPI coupled enzyme inhibition; shares compounds with Mtb FBA inh; GDH-TPI coupled enzyme counterscreen, fluorescence; inhibition, % at 1 µM; 5,600 compounds, 81% hits; AID 652141; in the data active = inhibition above about 10%
# Hits are given with their value; n = inactive; x = no result given; + = active, no number. A selection: hits, their analogues and other compounds. The true share with any hit is near 3%. Rule as the data show it, unless noted: active = inhibition above about 27%; inactive = the rest.
SMILES,Rv3671c protease,Mtb BioA inh,Mtb FBA inh,GDH-TPI counter-1,FadD28 binding,Mtb FBA confirm,GDH-TPI counter-2
C[C@H](NC(=O)OC(C)(C)C)C(=O)N/N=C/c1cccc2nccnc12,n,n,n,n,n,x,x
Cc1cc(C)nc(SCc2nc3nc(C)cc(C)n3c2Br)n1,n,n,29.5,n,n,35.5,21.8
CC(=O)Nc1ccc(NC(=O)C2(C)Cc3c(-c4ccc5c(c4)OCO5)ccnc3O2)cc1 (stereo unspecified),x,n,52,n,n,n,n
COc1ccc(S(=O)(=O)Nc2ccc3c(c2)C(=O)N([C@H](C)CO)C[C@H](C)[C@@H](CN(C)C(=O)Nc2ccc4c(c2)OCO4)OCCCC[C@H](C)O3)cc1,x,n,x,x,x,x,x
CCS(=O)(=O)N(C)C[C@H]1OCc2ccccc2-c2c(n(C)c3ccccc23)C(=O)N([C@H](C)CO)C[C@H]1C,x,n,x,x,x,x,x
Cc1noc(C)c1S(=O)(=O)Nc1ccc2c(c1)C(=O)N([C@@H](C)CO)C[C@@H](C)[C@@H](CN(C)C(=O)NC(C)C)OCCCC[C@H](C)O2,x,n,x,x,x,x,x
O=C(c1ccc2c(c1)OCCO2)C1CCN(C(=O)Nc2ccccc2F)CC1,n,n,28.8,n,n,71.4,62.3
C[C@@H]1CCCCO[C@@H](CN(C)S(=O)(=O)c2ccccc2)[C@H](C)CN([C@H](C)CO)C(=O)c2cc(NC(=O)Nc3cccc4ccccc34)ccc2O1,x,n,x,x,x,x,x
C[C@H]1CN([C@@H](C)CO)C(=O)c2cccc(NC(=O)Nc3ccccc3)c2O[C@@H]1CN(C)C(=O)Nc1ccc(F)cc1,x,n,x,x,x,x,x
O=[N+]([O-])c1ccc(N2CCCC2)c([N+](=O)[O-])c1,x,n,29,n,n,182,123
Fc1ccc2nc(Nc3nc4c(F)cccc4s3)sc2c1,n,x,35.2,n,n,n,n
OC[C@@H]1[C@@H](c2ccc(Cl)cc2)C(c2ccccc2)=NN1c1ccccc1,x,n,54.3,n,n,109.9,78.5
O=C(OCc1ccc(Br)cc1F)c1cc2ccccc2oc1=O,n,n,67,n,n,191,153
CCCCc1cc(=O)oc2cc(OCC(=O)N[C@@H](Cc3ccccc3)C(=O)O)ccc12,n,n,n,n,n,x,x
C[C@@H]1CN([C@@H](C)CO)C(=O)c2cc(NC(=O)Nc3ccccc3)ccc2O[C@H]1CN(C)Cc1ccc(-c2ccccc2)cc1,x,n,x,x,x,x,x
Cn1ccc2c(-c3ccc(C(C)(C)C)cc3)cc3c(c21)C1CCC3C1 (stereo unspecified),x,n,n,x,n,x,x
CCCCCCSc1ccc(-c2nc3ccc(C)cn3c2NCc2ccccc2)cc1OC,n,n,38,n,n,146,110
O=C(Oc1ccc(/C=N/NC(=O)c2ccccc2O)cc1)c1ccccc1,n,n,n,n,n,x,x
COc1ccc(S(=O)(=O)Nc2ccc3c(c2)CC(=O)N([C@@H](C)CO)C[C@H](C)[C@H](CN(C)C)O3)cc1,x,n,x,x,x,x,x
O=C(CSc1nnc(-c2c[nH]c3ccccc23)o1)N(Cc1ccccc1)c1ccc(F)cc1,n,n,n,n,n,x,x
Oc1ccc2ccccc2c1CNc1cnc2ccccc2c1,n,n,50,n,n,n,n
C=CCN(c1ccccc1)S(=O)(=O)c1cccc(C(=O)O)c1,n,n,54,n,n,199,189
CCn1c(-c2cccs2)nc2ccccc21,n,n,58,n,n,123,108
Cc1nc(N2CCC(C)CC2)c2c(C)c(C(=O)Nc3ccc(C(F)(F)F)cc3)sc2n1,n,x,34,n,n,n,n
CCOc1c2ccc(C(=O)NCc3ccc(OC)cc3)cc2nn1CCOC,n,n,60,n,n,99,72
COc1ccc(-c2cc(=O)[nH]c(=S)[nH]2)cc1,n,n,n,n,n,x,x
C[C@]12c3[nH]c4cc(-c5ccco5)ccc4c3CCN1C(=O)[C@@H](CC(=O)NCc1ccco1)C[C@@H]2C(=O)N1CCCCC1,x,n,32,n,n,117,70
O=C(CN1C(=O)c2cccc3cccc(c23)C1=O)N1CCCCCC1,n,n,33,n,n,96,85
CC[C@@H](C)[C@H](NC(=O)Cc1c(C)c2cc3c(C)c(C)oc3c(C)c2oc1=O)C(=O)O,n,n,n,n,x,x,x
